{"source": "PubChem BioAssay"}
{"tested_on": "XIP peptide (Xip251-270)", "experiment": "small-molecule binders of XIP peptide, primary screen, biochemical, small-molecule microarray, fluorescence 635/667 nm, 0.5 µg/mL protein (AID 1183)", "conditions": "small-molecule microarray binding, fluorescence 635 nm; higher = more signal"}
{"compound": "CC(CCC(=O)OC[C@H]1O[C@H](C#Cc2ccccc2)C=C[C@@H]1Oc1ccc(C)cc1)=NOC[C@@H](O)[C@H]1O[C@@H]2OC(C)(C)O[C@@H]2[C@H]1O", "composite z-score": -0.823}
{"compound": "CC(C)(C)N1C(=O)[C@H]2[C@H]3[C@H](O)[C@H](O)CC(=NOCc4ccccc4)[C@@H]3CC[C@H]2C1=O", "composite z-score": 0.779}
{"compound": "COC(=O)CC=C[C@@H](C)[C@@H](C=NO[C@@H](C)c1cc(-c2c(C)cc(C)cc2C)no1)OC", "composite z-score": -0.293}
{"compound": "CCOC(=O)[C@H](CC(C)C)NC(=O)CCC1CC(OC(=O)NCc2cccc3ccccc23)CC2(CCCC(COC(=O)NCCN3CCOCC3)O2)O1", "note": "(stereo partly specified)", "composite z-score": 0.464}
{"compound": "CCN1C(=O)[C@H]2[C@H]3[C@H](O)C=CC(=O)[C@@H]3CC[C@H]2C1=O", "composite z-score": -0.0737}
{"compound": "O=C(NN=C1C[C@@H](O)[C@@H](O)[C@@H]2[C@@H]3C(=O)N(c4ccc(F)cc4F)C(=O)[C@@H]3CC[C@@H]12)OCc1ccccc1", "composite z-score": 0.159}
{"compound": "C[C@@H]1CC[C@H]2C(=O)O[C@H](COc3ccc(C(C)(C)C)cc3)CN2[C@H]1c1ccc(Br)cc1", "composite z-score": 0.769}
{"compound": "CCOC(=O)[C@H](Cc1ccccc1)NC(=O)CCC1CC(OC(=O)NCc2ccc3c(c2)OCO3)CC2(CCCC(COC(=O)NCC(c3ccccc3)c3ccccc3)O2)O1", "note": "(stereo partly specified)", "composite z-score": 0.308}
{"compound": "C#CCCCON=C1C[C@@H](O)[C@@H](O)[C@@H]2[C@@H]3C(=O)N(c4cccc(Oc5ccccc5)c4)C(=O)[C@@H]3CC[C@@H]12", "composite z-score": 0.481}
{"compound": "COC(=O)[C@H](C)NC(=O)CCC1CC(OC(=O)NCc2cccc3ccccc23)CC2(CCCC(COC(=O)NCC3CCCCC3)O2)O1", "note": "(stereo partly specified)", "composite z-score": 0.689}
{"compound": "CC(CCN1CCc2nc(-c3ccccc3)c(-c3ccccc3)cc2C1)=NOC(C)CN1CCCCc2nc(C)c(C)cc21", "note": "(stereo unspecified)", "composite z-score": 0.312}
{"compound": "COC(=O)[C@H](C)NC(=O)[C@@H](C)CO", "composite z-score": 0.332}
{"compound": "COC(=O)[C@@H]1CC[C@H](C)[C@@H](c2ccc(C)cc2)N1C(=O)c1ccc(C=NOC(C)CN2CCCCc3nc(C)c(C)cc32)cc1", "note": "(stereo partly specified)", "composite z-score": 0.51}
{"compound": "O=C1[C@H]2[C@H]3[C@H](O)[C@H](O)CC(=NOCc4ccccc4)[C@H]3CC[C@H]2C(=O)N1c1cccc(Oc2ccccc2)c1", "composite z-score": 0.723}
{"compound": "CCOC(=O)NN=C1C[C@@H](O)[C@@H](O)[C@@H]2[C@@H]3C(=O)N(C4CCCCC4)C(=O)[C@@H]3CC[C@@H]12", "composite z-score": 0.101}
{"compound": "CCOC(=O)CCN1C(=O)[C@H]2[C@H]3[C@H](O)[C@H](O)CC(=O)[C@H]3CC[C@H]2C1=O", "composite z-score": 0.23}
{"compound": "O=C1[C@H]2[C@H]3[C@H](O)[C@H](O)CC(=NO[C@@H]4O[C@H](CO)[C@@H](O)[C@H](O)[C@H]4O)[C@@H]3CC[C@H]2C(=O)N1Cc1ccccc1", "composite z-score": 0.216}
{"compound": "CC(CCC(=O)OC[C@H]1O[C@H](C#Cc2ccccc2)C=C[C@@H]1Oc1ccc(C)cc1)=NO[C@@H](C)c1cn([C@H](CO)Cc2ccccc2)nn1", "composite z-score": 0.54}
{"compound": "CCOC(=O)CCN1C(=O)[C@H]2[C@H]3[C@H](O)[C@H](O)CC(=NOC[C@@H](O)COCc4ccco4)[C@H]3CC[C@H]2C1=O", "composite z-score": 0.328}
{"compound": "C=CC[C@@H]1C=C[C@H](ON=Cc2ccc(C(=O)N3[C@H](c4ccc(C)cc4)[C@@H](C)CC[C@H]3C(=O)OC)cc2)[C@@H](CO)O1", "composite z-score": 0.379}
{"compound": "Cc1cc2c(nc1C)CCCN2CC(O)CN1CCN(C)CC1", "note": "(stereo unspecified)", "composite z-score": 0.362}
{"compound": "CCN1C(=O)[C@H]2[C@H]3[C@H](O)[C@H](O)CC(=NOC[C@@H](C)[C@H](OCc4ccccc4)C(C)C)[C@@H]3CC[C@H]2C1=O", "composite z-score": 0.757}
{"compound": "COc1ccc(-c2ccc3c(n2)CCCN3CC(O)CN2CCCc3nc(C)c(C)cc32)cc1", "note": "(stereo unspecified)", "composite z-score": 0.79}
{"compound": "CO[C@H]1COC(=O)[C@H](C)NC(=O)[C@@H](C)COC(=O)CC=C[C@@H]1C", "composite z-score": 0.518}
{"compound": "O=C1[C@H]2[C@H]3[C@H](O)[C@H](O)CC(=NOCc4ccccc4)[C@@H]3CC[C@H]2C(=O)N1Cc1ccccc1", "composite z-score": -0.0597}
{"tested_on": "not listed separately", "experiment": "Plasmodium falciparum growth inhibition, primary screen, strain 3D7, DAPI fluorescence, 100 nL (AID 1184);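 also: parasites grown inside human red blood cells in medium with human serum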", "conditions": "P. falciparum 3D7 growth, 3 d, higher = more signal"}
{"compound": "COc1cccc([C@@H]2Oc3ccc(Br)cc3C(=O)[C@H]2O)c1", "z-score": 0.988}
{"compound": "CO[C@@H]1COC(=O)CC=C[C@@H](C)[C@@H]2C=C[C@@H](O)[C@@H](COC(=O)CC=C[C@H]1C)O2", "z-score": 0.328}
{"compound": "O=C1C2=CC[C@H]3C(=O)N(Cc4ccc5c(c4)OCO5)C(=O)[C@H]3[C@H]2[C@H](O)[C@@H]2O[C@H]12", "z-score": 1.68}
{"compound": "CCOC(=O)[C@H](Cc1ccccc1)NC(=O)CCC1CC(OC(=O)NCc2ccc3c(c2)OCO3)CC2(CCCC(COC(=O)NCc3cccc(C(F)(F)F)c3)O2)O1", "note": "(stereo partly specified)", "z-score": -2.01}
{"compound": "CO[C@@H]1COC(=O)CCC[C@@H](C)[C@H](OC)COC(=O)CCC[C@H]1C", "z-score": -0.0787}
{"compound": "C[C@@H]1C=CCC(=O)OC[C@H](C)C(=O)OC[C@H]2O[C@H]1C=C[C@H]2O", "z-score": -0.315}
{"compound": "CC(C)CON=C1[C@H]2CCn3c(=O)n(-c4ccccc4)c(=O)n3[C@H]2[C@H](O)[C@@H]2O[C@H]12", "z-score": -1.94}
{"compound": "O=C1[C@H]2[C@H]3[C@H](O)[C@H](O)CC(=NO[C@@H]4O[C@H](CO)[C@@H](O)[C@H](O)[C@H]4O)[C@H]3CC[C@H]2C(=O)N1Cc1ccccc1", "z-score": -1.19}
{"compound": "CCN1C(=O)[C@H]2[C@H]3[C@H](O)[C@H](O)CC(=NOCC=C(C)CCC=C(C)C)[C@H]3CC[C@H]2C1=O", "z-score": 1.97}
{"compound": "CC(CCC(=O)OC[C@H]1O[C@H](C#Cc2ccccc2)C=C[C@@H]1Oc1ccc(C)cc1)=NOC[C@@H](O)COCc1ccco1", "z-score": 0.177}
{"compound": "CCN1C(=O)[C@H]2[C@H]3[C@H](O)[C@H](O)CC(=NO[C@@H]4O[C@H](CO)[C@@H](O)[C@H](O)[C@H]4O)[C@@H]3CC[C@H]2C1=O", "z-score": 1.82}
{"compound": "CC(CCC(=O)OC[C@H]1O[C@H](C#Cc2ccccc2)C=C[C@@H]1Oc1ccc(C)cc1)=NOC[C@@H](O)[C@H]1O[C@@H]2OC(C)(C)O[C@@H]2[C@H]1O", "z-score": -0.521}
{"compound": "CC(C)(C)N1C(=O)[C@H]2[C@H]3[C@H](O)[C@H](O)CC(=NOCc4ccccc4)[C@@H]3CC[C@H]2C1=O", "z-score": 0.281}
{"compound": "COC(=O)CC=C[C@@H](C)[C@@H](C=NO[C@@H](C)c1cc(-c2c(C)cc(C)cc2C)no1)OC", "z-score": -1.12}
{"compound": "CCOC(=O)[C@H](CC(C)C)NC(=O)CCC1CC(OC(=O)NCc2cccc3ccccc23)CC2(CCCC(COC(=O)NCCN3CCOCC3)O2)O1", "note": "(stereo partly specified)", "z-score": -1.71}
{"compound": "CCN1C(=O)[C@H]2[C@H]3[C@H](O)C=CC(=O)[C@@H]3CC[C@H]2C1=O", "z-score": 1.02}
{"compound": "O=C(NN=C1C[C@@H](O)[C@@H](O)[C@@H]2[C@@H]3C(=O)N(c4ccc(F)cc4F)C(=O)[C@@H]3CC[C@@H]12)OCc1ccccc1", "z-score": 0.823}
{"compound": "C[C@@H]1CC[C@H]2C(=O)O[C@H](COc3ccc(C(C)(C)C)cc3)CN2[C@H]1c1ccc(Br)cc1", "z-score": -0.407}
{"compound": "CCOC(=O)[C@H](Cc1ccccc1)NC(=O)CCC1CC(OC(=O)NCc2ccc3c(c2)OCO3)CC2(CCCC(COC(=O)NCC(c3ccccc3)c3ccccc3)O2)O1", "note": "(stereo partly specified)", "z-score": -0.909}
{"compound": "C#CCCCON=C1C[C@@H](O)[C@@H](O)[C@@H]2[C@@H]3C(=O)N(c4cccc(Oc5ccccc5)c4)C(=O)[C@@H]3CC[C@@H]12", "z-score": -1.96}
{"compound": "COC(=O)[C@H](C)NC(=O)CCC1CC(OC(=O)NCc2cccc3ccccc23)CC2(CCCC(COC(=O)NCC3CCCCC3)O2)O1", "note": "(stereo partly specified)", "z-score": -1.96}
{"compound": "CC(CCN1CCc2nc(-c3ccccc3)c(-c3ccccc3)cc2C1)=NOC(C)CN1CCCCc2nc(C)c(C)cc21", "note": "(stereo unspecified)", "z-score": 0.0201}
{"compound": "COC(=O)[C@H](C)NC(=O)[C@@H](C)CO", "z-score": -0.613}
{"compound": "COC(=O)[C@@H]1CC[C@H](C)[C@@H](c2ccc(C)cc2)N1C(=O)c1ccc(C=NOC(C)CN2CCCCc3nc(C)c(C)cc32)cc1", "note": "(stereo partly specified)", "z-score": -1.76}
{"compound": "O=C1[C@H]2[C@H]3[C@H](O)[C@H](O)CC(=NOCc4ccccc4)[C@H]3CC[C@H]2C(=O)N1c1cccc(Oc2ccccc2)c1", "z-score": -0.835}
{"compound": "CCOC(=O)NN=C1C[C@@H](O)[C@@H](O)[C@@H]2[C@@H]3C(=O)N(C4CCCCC4)C(=O)[C@@H]3CC[C@@H]12", "z-score": 1.51}
{"compound": "CCOC(=O)CCN1C(=O)[C@H]2[C@H]3[C@H](O)[C@H](O)CC(=O)[C@H]3CC[C@H]2C1=O", "z-score": -1.18}
{"compound": "O=C1[C@H]2[C@H]3[C@H](O)[C@H](O)CC(=NO[C@@H]4O[C@H](CO)[C@@H](O)[C@H](O)[C@H]4O)[C@@H]3CC[C@H]2C(=O)N1Cc1ccccc1", "z-score": -0.165}
{"compound": "CC(CCC(=O)OC[C@H]1O[C@H](C#Cc2ccccc2)C=C[C@@H]1Oc1ccc(C)cc1)=NO[C@@H](C)c1cn([C@H](CO)Cc2ccccc2)nn1", "z-score": -1.02}
{"compound": "CCOC(=O)CCN1C(=O)[C@H]2[C@H]3[C@H](O)[C@H](O)CC(=NOC[C@@H](O)COCc4ccco4)[C@H]3CC[C@H]2C1=O", "z-score": -1.44}
{"compound": "C=CC[C@@H]1C=C[C@H](ON=Cc2ccc(C(=O)N3[C@H](c4ccc(C)cc4)[C@@H](C)CC[C@H]3C(=O)OC)cc2)[C@@H](CO)O1", "z-score": 0.495}
{"compound": "Cc1cc2c(nc1C)CCCN2CC(O)CN1CCN(C)CC1", "note": "(stereo unspecified)", "z-score": 0.547}
{"compound": "CCN1C(=O)[C@H]2[C@H]3[C@H](O)[C@H](O)CC(=NOC[C@@H](C)[C@H](OCc4ccccc4)C(C)C)[C@@H]3CC[C@H]2C1=O", "z-score": 0.605}
{"compound": "COc1ccc(-c2ccc3c(n2)CCCN3CC(O)CN2CCCc3nc(C)c(C)cc32)cc1", "note": "(stereo unspecified)", "z-score": 0.618}
{"compound": "CO[C@H]1COC(=O)[C@H](C)NC(=O)[C@@H](C)COC(=O)CC=C[C@@H]1C", "z-score": 0.336}
{"compound": "O=C1[C@H]2[C@H]3[C@H](O)[C@H](O)CC(=NOCc4ccccc4)[C@@H]3CC[C@H]2C(=O)N1Cc1ccccc1", "z-score": 0.0087}
